Results on one sequence are retold here after paper PMC7862700, “An all-to-all approach to the identification of sequence-specific readers for epigenetic DNA modifications on cytosine”.

What all share (experiment): DAPPL (digital affinity profiling via proximity ligation, sequencing); 10 mM Tris-HCl pH 7.5, 50 mM NaCl, 1 mM DTT, 4% glycerol, room temperature, 30 min; GST-TFs on glutathione beads, 16-mer random dsDNA library, 0.1% formaldehyde crosslink after washing; high values mean tight binding
In one assay the target is T1, FEV (Homo sapiens, UniProt Q99581 1-238).
T1 sequence: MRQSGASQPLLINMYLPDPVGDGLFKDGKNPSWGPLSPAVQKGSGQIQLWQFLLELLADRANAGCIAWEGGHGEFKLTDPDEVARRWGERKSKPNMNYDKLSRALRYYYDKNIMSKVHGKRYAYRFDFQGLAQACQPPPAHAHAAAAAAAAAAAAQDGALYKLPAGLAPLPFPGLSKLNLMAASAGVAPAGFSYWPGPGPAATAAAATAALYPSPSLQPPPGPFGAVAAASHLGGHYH
The conditions noted are these: protein: recombinant; tags: N-terminal GST; dsDNA, one strand shown. The method, boiled down:
(§1)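 Yeast served to express human transcription factors as GST fusions, which were then captured on glutathione beads and labelled with DNA barcodes. Pooled with a tag-only sample, they were incubated with 200 nmole of a 16-mer random double-stranded DNA library for 30 min at room temperature in Tris/NaCl/DTT/glycerol buffer, washed, crosslinked with 0.1% formaldehyde, ligated by proximity, amplified by PCR and sequenced. Dividing each hexamer's read frequency for a factor by its frequency for the tag-only sample gives the binding signal.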

The next assay deals with ETV5 (Homo sapiens, UniProt P41161 1-510). The conditions noted are these: protein: recombinant; tags: N-terminal GST; dsDNA, one strand shown. The gist of the method: as §1
In a further assay the target is HSF1 (Homo sapiens, UniProt Q00613 1-529). The conditions noted are these: protein: recombinant; tags: N-terminal GST; chain copies: 3; dsDNA, one strand shown. The gist of the method:
as §1

The target in a further assay is T2, SPIC (Homo sapiens, UniProt Q8N5J4 1-248).
T2 sequence: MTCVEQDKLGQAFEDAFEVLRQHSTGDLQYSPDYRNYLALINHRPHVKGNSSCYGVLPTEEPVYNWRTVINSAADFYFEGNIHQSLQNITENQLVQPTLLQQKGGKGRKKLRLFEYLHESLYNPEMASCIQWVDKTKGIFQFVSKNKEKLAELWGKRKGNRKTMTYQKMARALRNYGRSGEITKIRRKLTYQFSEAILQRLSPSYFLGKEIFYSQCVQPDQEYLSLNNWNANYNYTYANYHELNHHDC
The conditions noted are these: protein: recombinant; tags: N-terminal GST; dsDNA, one strand shown. The gist of the method: as §1

Another assay concerns the target ELF4 (Homo sapiens, UniProt Q99607 1-663). As to conditions: protein: recombinant; tags: N-terminal GST; dsDNA, one strand shown. The method, boiled down: as §1
Another assay deals with T3, ELK4 (Homo sapiens, UniProt P28324-2 1-405).
T3 sequence: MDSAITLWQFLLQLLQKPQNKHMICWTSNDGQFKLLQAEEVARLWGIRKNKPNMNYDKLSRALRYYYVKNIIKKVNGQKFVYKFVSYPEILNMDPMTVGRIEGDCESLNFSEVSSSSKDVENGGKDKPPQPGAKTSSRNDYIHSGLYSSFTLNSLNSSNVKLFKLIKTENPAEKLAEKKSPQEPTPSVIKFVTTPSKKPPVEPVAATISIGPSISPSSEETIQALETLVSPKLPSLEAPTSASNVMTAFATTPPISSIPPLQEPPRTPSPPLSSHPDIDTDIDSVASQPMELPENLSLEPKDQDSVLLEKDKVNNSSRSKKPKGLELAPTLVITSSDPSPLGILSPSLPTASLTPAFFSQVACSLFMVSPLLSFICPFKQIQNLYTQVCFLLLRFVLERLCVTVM
The conditions noted are these: protein: recombinant; tags: N-terminal GST; dsDNA, one strand shown. The method, boiled down: as §1

The target in a further assay is T4, ETV2 (Homo sapiens, UniProt O00321 1-342).
T4 sequence: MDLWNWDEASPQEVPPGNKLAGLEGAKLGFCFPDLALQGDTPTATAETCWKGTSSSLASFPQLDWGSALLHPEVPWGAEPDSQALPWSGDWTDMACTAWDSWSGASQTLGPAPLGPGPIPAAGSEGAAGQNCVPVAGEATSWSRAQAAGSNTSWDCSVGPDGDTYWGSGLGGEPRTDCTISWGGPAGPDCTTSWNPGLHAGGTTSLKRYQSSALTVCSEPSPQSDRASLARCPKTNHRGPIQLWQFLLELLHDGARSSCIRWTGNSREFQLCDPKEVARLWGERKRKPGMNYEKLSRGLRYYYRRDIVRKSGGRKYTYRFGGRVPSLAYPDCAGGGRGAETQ
As to conditions: protein: recombinant; tags: N-terminal GST; dsDNA, one strand shown. The gist of the method:
as §1

A further assay has as its target T5, ELF3 (Homo sapiens, UniProt P78545 1-371).
T5 sequence: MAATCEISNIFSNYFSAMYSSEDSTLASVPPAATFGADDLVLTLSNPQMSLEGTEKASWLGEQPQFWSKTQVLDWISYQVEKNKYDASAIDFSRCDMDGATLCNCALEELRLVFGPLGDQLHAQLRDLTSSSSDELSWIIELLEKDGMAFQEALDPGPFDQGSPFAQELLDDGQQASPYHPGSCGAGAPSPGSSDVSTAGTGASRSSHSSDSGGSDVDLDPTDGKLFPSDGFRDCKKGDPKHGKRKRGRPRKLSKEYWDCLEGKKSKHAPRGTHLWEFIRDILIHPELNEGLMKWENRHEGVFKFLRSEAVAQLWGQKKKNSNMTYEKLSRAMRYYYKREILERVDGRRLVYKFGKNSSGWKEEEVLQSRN
The conditions noted are these: protein: recombinant; tags: N-terminal GST; dsDNA, one strand shown. The method, boiled down: as §1

The target in another assay is CRX (Homo sapiens, UniProt O43186 1-299). As to conditions: protein: recombinant; tags: N-terminal GST; dsDNA, one strand shown. The method, boiled down:
as §1

Another assay concerns the target ETV1 (Homo sapiens, UniProt P50549 1-477). The conditions noted are these: protein: recombinant; tags: N-terminal GST; dsDNA, one strand shown. The method, boiled down:
as §1

The target in another assay is T6, ERF (Homo sapiens, UniProt P50548 1-548).
T6 sequence: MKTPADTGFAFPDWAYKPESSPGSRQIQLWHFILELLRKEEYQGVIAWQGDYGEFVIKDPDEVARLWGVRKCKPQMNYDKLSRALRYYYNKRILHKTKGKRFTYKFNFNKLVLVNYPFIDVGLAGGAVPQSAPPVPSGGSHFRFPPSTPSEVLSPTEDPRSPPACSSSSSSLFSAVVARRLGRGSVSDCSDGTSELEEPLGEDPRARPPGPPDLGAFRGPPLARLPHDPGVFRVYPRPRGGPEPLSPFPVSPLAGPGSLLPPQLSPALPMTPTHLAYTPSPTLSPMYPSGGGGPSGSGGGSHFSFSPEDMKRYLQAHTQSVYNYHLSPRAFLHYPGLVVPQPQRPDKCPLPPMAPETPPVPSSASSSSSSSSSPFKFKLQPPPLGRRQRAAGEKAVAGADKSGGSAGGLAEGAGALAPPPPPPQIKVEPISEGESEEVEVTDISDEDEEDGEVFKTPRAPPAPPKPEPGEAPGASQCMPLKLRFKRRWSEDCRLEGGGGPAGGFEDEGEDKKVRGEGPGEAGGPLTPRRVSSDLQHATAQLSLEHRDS
As to conditions: protein: recombinant; tags: N-terminal GST; dsDNA, one strand shown. The gist of the method: as §1

Another assay has as its target T7, ETV3L (Homo sapiens, UniProt Q6ZN32 1-361).
T7 sequence: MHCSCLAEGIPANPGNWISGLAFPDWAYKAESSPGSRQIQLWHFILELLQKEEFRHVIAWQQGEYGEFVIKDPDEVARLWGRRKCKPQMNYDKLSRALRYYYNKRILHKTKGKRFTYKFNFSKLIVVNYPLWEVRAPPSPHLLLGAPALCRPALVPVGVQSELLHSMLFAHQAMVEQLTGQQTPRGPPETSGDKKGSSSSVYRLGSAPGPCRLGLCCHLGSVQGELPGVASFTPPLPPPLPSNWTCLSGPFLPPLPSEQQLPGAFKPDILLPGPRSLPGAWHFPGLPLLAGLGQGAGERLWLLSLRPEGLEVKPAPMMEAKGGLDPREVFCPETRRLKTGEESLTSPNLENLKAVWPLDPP
The conditions noted are these: protein: recombinant; tags: N-terminal GST; dsDNA, one strand shown. The method, boiled down:
as §1

For the next assay, the target named is T8, ETS2 (Homo sapiens, UniProt P15036 1-469).
T8 sequence: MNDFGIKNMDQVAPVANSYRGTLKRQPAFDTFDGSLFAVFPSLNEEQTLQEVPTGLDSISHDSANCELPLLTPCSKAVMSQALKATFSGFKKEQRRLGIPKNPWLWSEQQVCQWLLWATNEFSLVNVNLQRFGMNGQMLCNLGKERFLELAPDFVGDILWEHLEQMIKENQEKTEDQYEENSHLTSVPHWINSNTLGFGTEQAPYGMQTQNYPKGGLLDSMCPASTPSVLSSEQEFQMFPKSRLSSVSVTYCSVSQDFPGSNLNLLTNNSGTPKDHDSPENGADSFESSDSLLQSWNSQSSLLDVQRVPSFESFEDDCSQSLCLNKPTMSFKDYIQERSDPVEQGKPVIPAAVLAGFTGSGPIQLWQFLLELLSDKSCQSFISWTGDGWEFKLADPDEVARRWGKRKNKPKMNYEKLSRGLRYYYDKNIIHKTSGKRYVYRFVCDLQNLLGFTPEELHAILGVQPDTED
The conditions noted are these: protein: recombinant; tags: N-terminal GST; dsDNA, one strand shown. The method, boiled down:
as §1

Another assay deals with T9, SPDEF (Homo sapiens, UniProt O95238 1-335).
T9 sequence: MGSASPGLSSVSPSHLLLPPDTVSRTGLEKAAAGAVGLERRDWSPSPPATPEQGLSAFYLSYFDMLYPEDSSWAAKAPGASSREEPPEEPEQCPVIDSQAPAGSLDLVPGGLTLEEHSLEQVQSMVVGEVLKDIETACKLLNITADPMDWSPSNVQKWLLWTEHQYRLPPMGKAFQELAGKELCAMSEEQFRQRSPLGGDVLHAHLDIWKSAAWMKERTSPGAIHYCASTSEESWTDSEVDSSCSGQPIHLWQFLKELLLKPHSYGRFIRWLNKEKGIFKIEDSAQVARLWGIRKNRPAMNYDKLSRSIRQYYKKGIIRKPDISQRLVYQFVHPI
The conditions noted are these: protein: recombinant; tags: N-terminal GST; dsDNA, one strand shown. The method, boiled down:
as §1

A further assay deals with T10, ETV7 (Homo sapiens, UniProt Q9Y603 1-341).
T10 sequence: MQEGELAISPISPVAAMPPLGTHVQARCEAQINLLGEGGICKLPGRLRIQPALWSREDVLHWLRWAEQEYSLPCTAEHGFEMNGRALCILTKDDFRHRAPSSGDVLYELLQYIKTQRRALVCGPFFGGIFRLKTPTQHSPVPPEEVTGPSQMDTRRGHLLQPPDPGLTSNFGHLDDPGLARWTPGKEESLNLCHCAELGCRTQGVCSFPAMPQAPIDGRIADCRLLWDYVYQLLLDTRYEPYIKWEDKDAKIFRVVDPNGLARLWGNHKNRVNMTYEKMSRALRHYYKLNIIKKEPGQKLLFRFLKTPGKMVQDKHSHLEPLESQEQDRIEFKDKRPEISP
As to conditions: protein: recombinant; tags: N-terminal GST; dsDNA, one strand shown. The method, boiled down:
as §1

The target of a further assay is T11, ELF5 (Homo sapiens, UniProt Q9UKW6-2 1-255).
T11 sequence: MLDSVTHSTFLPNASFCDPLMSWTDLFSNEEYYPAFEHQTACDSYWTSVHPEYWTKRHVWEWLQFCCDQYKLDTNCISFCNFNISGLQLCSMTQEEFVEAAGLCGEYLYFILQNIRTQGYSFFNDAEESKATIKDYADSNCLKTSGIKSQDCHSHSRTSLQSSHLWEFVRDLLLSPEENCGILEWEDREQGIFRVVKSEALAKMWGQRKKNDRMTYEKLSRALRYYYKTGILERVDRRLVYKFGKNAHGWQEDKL
As to conditions: protein: recombinant; tags: N-terminal GST; dsDNA, one strand shown. The gist of the method:
as §1

The target in another assay is T12, ETV3 (Homo sapiens, UniProt P41162-2 1-143).
T12 sequence: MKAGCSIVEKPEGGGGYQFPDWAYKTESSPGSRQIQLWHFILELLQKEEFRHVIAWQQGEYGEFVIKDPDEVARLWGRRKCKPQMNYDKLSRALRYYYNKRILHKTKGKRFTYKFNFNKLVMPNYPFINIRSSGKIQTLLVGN
The conditions noted are these: protein: recombinant; tags: N-terminal GST; dsDNA, one strand shown. The method, boiled down:
as §1

Another assay deals with ETV6 (Homo sapiens, UniProt P41212 1-452). As to conditions: protein: recombinant; tags: N-terminal GST; dsDNA, one strand shown. The gist of the method:
as §1

Sequence of CRX (O43186 whole entry): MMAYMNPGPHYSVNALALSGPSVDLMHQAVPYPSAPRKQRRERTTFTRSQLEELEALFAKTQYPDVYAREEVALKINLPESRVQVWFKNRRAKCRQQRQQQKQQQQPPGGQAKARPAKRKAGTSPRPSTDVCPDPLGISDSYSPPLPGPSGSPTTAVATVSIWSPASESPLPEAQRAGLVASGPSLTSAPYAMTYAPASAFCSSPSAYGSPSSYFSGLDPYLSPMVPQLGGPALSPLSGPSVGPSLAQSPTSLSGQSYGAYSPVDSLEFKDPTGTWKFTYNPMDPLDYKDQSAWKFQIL
Sequence of ETV1 (P50549 whole entry): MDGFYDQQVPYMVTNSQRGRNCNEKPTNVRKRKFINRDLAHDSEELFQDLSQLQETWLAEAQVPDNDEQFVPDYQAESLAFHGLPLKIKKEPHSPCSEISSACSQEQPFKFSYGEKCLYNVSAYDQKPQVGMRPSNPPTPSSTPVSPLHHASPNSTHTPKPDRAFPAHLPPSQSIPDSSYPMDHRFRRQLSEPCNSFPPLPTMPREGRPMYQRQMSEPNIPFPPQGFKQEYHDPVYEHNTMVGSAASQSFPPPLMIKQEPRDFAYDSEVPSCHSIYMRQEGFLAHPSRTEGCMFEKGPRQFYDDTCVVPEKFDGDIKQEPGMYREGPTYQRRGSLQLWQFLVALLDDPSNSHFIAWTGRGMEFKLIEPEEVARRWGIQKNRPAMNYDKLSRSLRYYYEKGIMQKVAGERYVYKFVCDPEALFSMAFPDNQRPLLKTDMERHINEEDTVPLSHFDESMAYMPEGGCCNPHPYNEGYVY
Sequence of HSF1 (Q00613 whole entry): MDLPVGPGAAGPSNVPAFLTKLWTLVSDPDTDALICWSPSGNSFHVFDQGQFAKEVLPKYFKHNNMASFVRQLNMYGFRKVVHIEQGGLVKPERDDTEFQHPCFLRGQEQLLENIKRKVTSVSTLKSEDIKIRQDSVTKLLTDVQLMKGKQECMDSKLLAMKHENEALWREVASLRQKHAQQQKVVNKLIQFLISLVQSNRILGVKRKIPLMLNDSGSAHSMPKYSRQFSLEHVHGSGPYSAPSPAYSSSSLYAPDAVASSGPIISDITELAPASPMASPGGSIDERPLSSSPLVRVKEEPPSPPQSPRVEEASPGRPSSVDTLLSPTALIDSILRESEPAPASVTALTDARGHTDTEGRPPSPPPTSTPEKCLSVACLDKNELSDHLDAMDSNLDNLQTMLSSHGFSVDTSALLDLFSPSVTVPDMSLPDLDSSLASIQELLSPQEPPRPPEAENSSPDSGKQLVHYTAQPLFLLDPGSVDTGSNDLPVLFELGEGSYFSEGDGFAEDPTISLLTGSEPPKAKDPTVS
Sequence of ELF4 (Q99607 whole entry): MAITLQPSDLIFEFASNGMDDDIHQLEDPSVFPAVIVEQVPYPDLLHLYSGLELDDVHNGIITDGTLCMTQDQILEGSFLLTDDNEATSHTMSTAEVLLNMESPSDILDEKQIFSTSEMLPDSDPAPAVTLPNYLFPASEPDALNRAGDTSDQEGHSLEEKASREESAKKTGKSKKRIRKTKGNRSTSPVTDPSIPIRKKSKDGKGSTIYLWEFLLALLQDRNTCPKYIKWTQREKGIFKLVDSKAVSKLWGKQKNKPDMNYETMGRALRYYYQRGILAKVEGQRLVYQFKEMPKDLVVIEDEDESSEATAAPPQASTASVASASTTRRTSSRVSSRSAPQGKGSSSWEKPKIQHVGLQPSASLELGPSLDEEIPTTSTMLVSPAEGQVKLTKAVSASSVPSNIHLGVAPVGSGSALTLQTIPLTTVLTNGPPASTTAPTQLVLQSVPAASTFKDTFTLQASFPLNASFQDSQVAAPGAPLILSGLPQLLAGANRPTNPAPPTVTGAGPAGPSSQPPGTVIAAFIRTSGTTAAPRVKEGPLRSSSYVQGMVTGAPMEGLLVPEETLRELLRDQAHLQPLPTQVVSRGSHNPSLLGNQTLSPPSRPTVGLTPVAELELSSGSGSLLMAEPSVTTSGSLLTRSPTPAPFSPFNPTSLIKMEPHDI
Sequence of ETV5 (P41161 whole entry): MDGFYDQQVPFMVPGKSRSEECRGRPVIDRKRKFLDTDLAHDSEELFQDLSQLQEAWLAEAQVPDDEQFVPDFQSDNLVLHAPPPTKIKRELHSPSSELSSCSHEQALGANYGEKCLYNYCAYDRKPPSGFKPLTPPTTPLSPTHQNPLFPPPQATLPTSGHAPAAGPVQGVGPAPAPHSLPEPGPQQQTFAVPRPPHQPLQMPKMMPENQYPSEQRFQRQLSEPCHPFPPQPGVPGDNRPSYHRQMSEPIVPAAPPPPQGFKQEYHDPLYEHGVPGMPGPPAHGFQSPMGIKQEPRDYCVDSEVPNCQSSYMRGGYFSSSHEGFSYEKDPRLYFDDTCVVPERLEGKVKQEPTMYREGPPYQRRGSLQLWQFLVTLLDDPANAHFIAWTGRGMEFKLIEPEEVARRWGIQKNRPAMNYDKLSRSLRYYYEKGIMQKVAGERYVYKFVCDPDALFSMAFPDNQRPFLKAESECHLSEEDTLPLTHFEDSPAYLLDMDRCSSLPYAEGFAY
Sequence of ETV6 (P41212 whole entry): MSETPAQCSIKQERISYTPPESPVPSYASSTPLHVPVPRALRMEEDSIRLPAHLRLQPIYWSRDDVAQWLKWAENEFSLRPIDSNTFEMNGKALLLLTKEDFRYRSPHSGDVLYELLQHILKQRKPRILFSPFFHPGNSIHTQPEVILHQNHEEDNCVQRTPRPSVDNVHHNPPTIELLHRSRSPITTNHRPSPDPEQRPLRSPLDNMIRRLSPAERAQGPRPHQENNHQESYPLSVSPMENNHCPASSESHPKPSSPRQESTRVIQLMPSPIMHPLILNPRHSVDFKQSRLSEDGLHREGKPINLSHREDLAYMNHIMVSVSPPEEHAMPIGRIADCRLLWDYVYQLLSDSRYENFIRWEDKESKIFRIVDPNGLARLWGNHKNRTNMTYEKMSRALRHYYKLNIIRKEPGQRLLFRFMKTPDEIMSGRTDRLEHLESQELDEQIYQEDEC

As to TTTAAC, the binding signal in the assay with FEV was 1.09 fold enrichment (6-mer frequency, TF over GST control); with ETV5, 1.12 fold enrichment (6-mer frequency, TF over GST control); with HSF1, 1.22 fold enrichment (6-mer frequency, TF over GST control); with SPIC, 1.23 fold enrichment (6-mer frequency, TF over GST control); with ELF4, 1.14 fold enrichment (6-mer frequency, TF over GST control); with ELK4 it was 1.13 fold enrichment (6-mer frequency, TF over GST control). The binding signal is 1.24 fold enrichment (6-mer frequency, TF over GST control) in the assay with ETV2; 1.15 fold enrichment (6-mer frequency, TF over GST control) with ELF3; 1.74 fold enrichment (6-mer frequency, TF over GST control) with CRX; 1.18 fold enrichment (6-mer frequency, TF over GST control) with ETV1; 1.28 fold enrichment (6-mer frequency, TF over GST control) in the assay with ERF; 1.17 fold enrichment (6-mer frequency, TF over GST control) in the assay with ETV3L. Besides, the binding signal with ETS2 is 1.16 fold enrichment (6-mer frequency, TF over GST control); with SPDEF, 1.12 fold enrichment (6-mer frequency, TF over GST control); with ETV7, 1.07 fold enrichment (6-mer frequency, TF over GST control); with ELF5, 1.11 fold enrichment (6-mer frequency, TF over GST control); in the assay with ETV3 it was 1.21 fold enrichment (6-mer frequency, TF over GST control); with ETV6, 1.19 fold enrichment (6-mer frequency, TF over GST control).
